Screens: PubChem BioAssay, National Center for Advancing Translational Sciences (NCATS)
Many of the other results were omitted from the sample, so hits are more common in it than they were.
IMPase Li inh: membrane-permeable IMPase blocker, potentiated with lithium. CHO-M1 cells, IP1 TR-FRET (IP-One), carbachol + lithium. 0.35% of 210,000 active. Potency, µM (top dose mostly 59.4 µM), actives largely listed as inhibitors;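 note: IP1 builds up when IMPase is blocked and the TR-FRET signal falls; nearly all actives have a fitted effect of over 50% in size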
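Steps: plate 2000 CHO-M1 cells per well and culture 16–30 h; add compound and lithium; incubate 30 min, 37C; add d2-IP1 tracer and Eu cryptate anti-IP1 antibody in lysis buffer; read after 10 min at room temperature.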
ERK EGF block: blocks ERK signaling stimulated by EGF; HEK293-V1b, EGF-stimulated phospho-ERK AlphaScreen; Potency, µM (top dose mostly 11.5 µM), actives largely listed as inhibitors; 0.41% of 130,000 active; AID 1454; note: nearly all actives have a fitted effect of over 55% in size
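Phospho-ERK1/2 measured by AlphaScreen (SureFire) after 5 min 25 nM EGF stimulation of V1b-expressing HEK293 cells preincubated 30 min at 37C with titrated compounds; data scaled to DMSO and EGF controls, Hill-fitted AC50.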
NPSR antag: blocks cAMP signaling of the human neuropeptide S receptor; Q6W5P4; CHO-NPSR cells, cAMP TR-FRET, antagonist mode; Potency, µM (top dose mostly 38.3 µM), hits mostly inhibitors; 1% of 220,000 active; AID 1461; note: nearly all actives have a fitted effect of over 50% in size
ERK pERK EGF: reduces EGF-stimulated ERK phosphorylation in HEK293 cells; AID 1725; Potency, µM (series often up to 57.5 µM), most hits filed as inhibitors; HEK293 EGF-stimulated ERK phosphorylation, AlphaScreen; 60% of 60 active; shares compounds with ERK EGF block
cRaf kinase inh: ERK pathway inhibitors follow-up: human c-Raf kinase inhibition | shares compounds with ERK EGF block | c-Raf kinase inhibition, homogeneous biochemical assay | activity change, negative = inhibition, % at 76.9 µM | 70 tested, under 10 active
Target sequence (P04049 whole entry, looked up): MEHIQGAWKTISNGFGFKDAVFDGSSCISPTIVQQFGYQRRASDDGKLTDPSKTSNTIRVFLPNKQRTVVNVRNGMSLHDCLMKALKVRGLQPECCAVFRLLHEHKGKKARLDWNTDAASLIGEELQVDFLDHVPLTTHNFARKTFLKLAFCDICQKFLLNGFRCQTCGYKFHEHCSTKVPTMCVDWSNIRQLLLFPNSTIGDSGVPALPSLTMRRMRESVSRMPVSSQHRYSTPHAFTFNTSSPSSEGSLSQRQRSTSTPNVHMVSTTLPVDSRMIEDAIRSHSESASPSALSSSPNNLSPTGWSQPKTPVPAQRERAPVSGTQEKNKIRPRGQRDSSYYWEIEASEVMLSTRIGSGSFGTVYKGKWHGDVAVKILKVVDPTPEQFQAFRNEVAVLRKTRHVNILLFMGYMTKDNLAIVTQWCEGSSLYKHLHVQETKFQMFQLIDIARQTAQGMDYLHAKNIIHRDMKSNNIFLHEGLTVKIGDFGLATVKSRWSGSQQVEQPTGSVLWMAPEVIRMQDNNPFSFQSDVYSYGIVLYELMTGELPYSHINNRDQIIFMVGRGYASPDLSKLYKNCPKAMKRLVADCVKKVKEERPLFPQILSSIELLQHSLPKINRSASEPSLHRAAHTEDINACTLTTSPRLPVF
MEK1 kinase inh: ERK pathway inhibitors follow-up: human MEK1 kinase inhibition. shares compounds with ERK EGF block. Potency, µM (doses to about 76.9 µM), actives largely listed as inhibitors. homogeneous MEK kinase activity assay, ERK pathway. 70 tested, under 10 active
Hits are given with their value; – = inactive; ? = inconclusive; · = no result given; [ ] = remark or other dose. Calls come from the whole dose curve; as a rule, active = well fitted curve in the direction sought with a large enough effect; inconclusive = small, poorly fitted or top-dose-only effect, or another doubt; inactive = no such curve, though single readings can be large; an effect the other way counts as inactive or inconclusive.

SMILES	IMPase Li inh	ERK EGF block	NPSR antag	ERK pERK EGF	cRaf kinase inh	MEK1 kinase inh
CC(=O)OCC1OC(Oc2cc(OC(C)=O)c3c(=O)cc(-c4ccc(OC(C)=O)c(OC(C)=O)c4)oc3c2)C(OC(C)=O)C(OC(C)=O)C1OC(C)=O (stereo not drawn)	–	–	·	·	·	·
Cc1ccc(NNc2c(C)nc3ccccc3nc2=O)cc1	–	·	–	8.9µM	–	–
COC(=O)c1ccc(C2C(C(=O)c3cc4ccccc4o3)=C(O)C(=O)N2CCCN(C)C)cc1 (stereo not drawn)	?	·	–	·	·	·
COc1ccc(N=C2C(=Nc3ccc(OC)cc3)N(c3ccc(N(C)C)cc3)C(=S)N2c2ccc(OC)cc2)cc1	–	·	–	–	–	–
CC(C)(C)c1ccc(CSc2nnc(-c3ccccc3NC(=O)c3ccccc3)o2)cc1	–	–	–	·	·	·
O=c1[nH]c2cc3ccccc3cc2nc1C(F)(F)F	–	–	–	·	·	·
Cc1cc2nc3ccc(=[N+](C)C)cc-3sc2cc1N	·	?	?	–	?	?
O=C(O)c1ccc(-c2ccccc2C(F)(F)F)s1	–	·	·	·	·	·
CC(C)CN1CCCC2(CCN(C(=O)c3ccco3)CC2)C1	–	–	·	·	·	·
C=CCN1C(=O)/C(=C\C=C2\N(C)c3ccccc3C2(C)C)SC1=S	–	?	–	·	·	·
O=[N+]([O-])c1cc(Cl)cc(/C=N/NC(=S)Nc2ccc(S(=O)(=O)N3CCOCC3)cc2)c1O	·	–	–	·	·	·
COc1cccc(/C=N/Nc2cc(-n3nc(C)cc3-c3ccccc3)ncn2)c1O	–	8.9µM	–	11µM	?	–
O=C(CCl)N(c1ccccc1)c1c[nH]c2ccccc12	·	·	–	·	·	·
FC(F)(F)c1ccccc1NC(=S)N/N=C1\CC2CC=CC12 (stereo not drawn)	–	–	–	·	·	·
O=C1OC2C[C@H]1[C@@H]1C(=O)N(Cc3ccccc3)CCC1C2I (stereo partly drawn)	–	·	·	·	·	·
Cc1ccco1	–	·	·	·	·	·
C=CCN1C(=O)/C(=C/C=C2/N(CC)c3ccc(S(=O)(=O)N(C)C)cc3N2CC)SC1=S	–	?	–	?	–	–
COc1ccc(N=C2C(=Nc3ccc(OC)cc3)N(c3ccc(OC)cc3)C(=S)N2C(=O)c2ccc(OC)cc2)cc1	–	?	–	5.6µM	–	–
N#CC(C#N)=C1C=CC=CN1/C(=C\c1ccco1)C(=O)c1ccc(Br)cc1	–	7.9µM	?	16µM	?	–
Nc1ncn([C@H]2O[C@@H](CO)[C@@H](O)[C@@H]2O)c(=O)n1	–	–	·	·	·	·
Cc1ccc(C(=O)NNc2c3ccccc3nc3ccccc23)cc1	·	?	–	·	·	·
O=[N+]([O-])c1cccc(/C=N/Nc2nnc(-c3ccccc3)c(-c3ccccc3)n2)c1	–	–	–	·	·	·
N#C/C(=C\Nc1ccccn1)C(=O)c1ccco1	–	·	·	·	·	·
O=C(O)/C(Cc1cn[nH]n1)=N\O	–	·	·	·	·	·
COc1ccc(N2CCN(C(=O)c3ccncc3)CC2)cc1	–	·	–	·	·	·
SMILES	IMPase Li inh	ERK EGF block	NPSR antag	ERK pERK EGF	cRaf kinase inh	MEK1 kinase inh
CCCOc1ccc(/C=N/Nc2ccccc2[N+](=O)[O-])c(O)c1	–	?	–	?	?	–
C=CCNC(=O)C1COc2ccccc2O1 (stereo not drawn)	·	–	–[7.67 µM]	·	·	·
COc1ccc(N=C2C(=Nc3ccc(OC)cc3)N(c3ccccc3)C(=S)N2C(=O)c2ccc(Cl)cc2)cc1	–	2.2µM	–	–	–	–
CCn1cc(C(=O)NCc2cccnc2)c(=O)c2cc(F)c(N3CCN(C(=O)c4ccco4)CC3)cc21	–	·	–	·	·	·
O=C(Nc1nc(-c2ccccc2)cs1)c1ccc(N2CCOCC2)c([N+](=O)[O-])c1	–	4µM	–	10µM	?	–
C/C(=N\Nc1nnc(-c2ccccc2)c(-c2ccccc2)n1)c1cccc([N+](=O)[O-])c1	–	?	?	–	–	–
COC(=O)N[C@@H](c1ccc(Br)cc1)C(C(=O)OC)C(=O)OC	–	–	·	·	·	·
Cc1ccc(S(=O)(=O)N[C@H](CO)C(=O)O)cc1	–	·	·	·	·	·
CC[C@H](C)[C@H](NC(=O)[C@H](CCCN=C(N)N)NC(=O)[C@H](CCCN=C(N)N)NC(=O)[C@H](CC(C)C)NC(=O)[C@H](Cc1ccccc1)NC(=O)CNC(=O)CN)C(=O)N[C@@H](CCCN=C(N)N)C(=O)N1CCC[C@H]1C(=O)N[C@@H](CCCCN)C(=O)N[C@@H](CC(C)C)C(=O)N[C@@H](CCCCN)C(=O)O	–	·	·	·	·	·
COc1cc2[nH]c3c(N4CCN(c5ccc(Cl)cc5)CC4)ncnc3c2cc1OC	–	·	–	·	·	·
N#CC(=C(\N)Sc1ccccc1N)/C(C#N)=C(/N)Sc1ccccc1N	–	1.4µM	?	·	–	·
CC(C)(C)COS(=O)OCC(C)(C)C	–	·	·	·	·	·
O=C(C1Cc2ccccc2CN1C(=O)c1ccccc1)N1CCN(c2ccccc2)CC1 (stereo not drawn)	·	–	–	·	·	·
